From PubChem BioAssay (Tox21)
Values joined by “and” are separate entries in the source; they are usually repeats but may differ in a detail not shown here. Identical values can stand only once. Records with an inconclusive call do not appear. Entries that show only a call come without a potency. Some structures have more than one record in an assay (separate samples or runs), and their calls can disagree. Active and inactive are the calls of the source. The call rests on the fitted dose curve; in most records, active means well fitted activation curve with a large enough effect in the repeat runs; inconclusive means weak or mixed curves; inactive means no such curve, though single readings can be large or run the other way.

target: Nuclear receptor subfamily 1 group I member 3 (Homo sapiens) (UniProt Q14994); assay: qHTS assay to identify small molecule agonists of the constitutive androstane receptor (CAR) signaling pathway (AID 1224839); conditions: HepG2 hCAR CYP2B6-luciferase, agonist mode, 24 h; series mostly up to 92.4 µM; further: nearly all actives have a fitted effect of over 15% in size;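 on activation: HepG2 cells stably carrying human CAR and a CYP2B6 luciferase reporter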
Source text: National Center for Advancing Translational Sciences [NCATS] NIH Chemical Genomics Center [NCGC] U.S. Environmental Protection Agency [EPA] National Institutes of Environmental Health Sciences [NIEHS] National Toxicology Program [NTP] Assay overview: The constitutive androstane receptor (CAR) is a nuclear receptor which regulates multiple drug metabolizing enzymes (DMEs) and transporters. Activating CAR will generally increase the transcription and subsequent translation of CYP2B6 and CYP3A4. These two DMEs represent about 50% of the drug metabolizing potential in the body. […] Recently, there have also been studies performed indicating CARs role in energy metabolism and cancer therapy. Therefore, inducing CARs activity could have a potential effect on diabetes and cancer. Identifying environmental toxins and compounds which modulate CAR, through the use of the Tox21 10K compound collection, will be an important step in determining the toxicity and potential therapeutic effects these factors will have on the human body.
Assay Protocol Summary: A double-stable (hCAR and CYP2B6-2.2kb) transfected cell line, derived from human hepatoma (HepG2) cells, was utilized for the duration of the quantitative high-throughput screens. The HepG2-CYP2B6-hCAR cells suspended in DMEM culture medium supplemented with 10% FBS, 5 ug/mL blasticidin, 0.5 mg/mL geneticin, 100 U/mL penicillin and 100 ug/mL streptomycin were dispensed at 2500 cells/4 uL/well in 1536-well white solid bottom plates using a Multidrop Combi. After the assay plates were incubated at 37 C/5% CO2 for 4 hrs, 23 nL of compounds at 15 concentrations (from 5-48 columns) or positive control (from 1 to 4 columns) were transferred to the assay plates using a Pintool station. One uL of PK11195, was added using a Flying Reagent Dispenser to generate a final concentration of 0.75 uM PK11195 inside each well. After a 24 hr incubation period at 37 C/5% CO2, four uL of ONE-Glo reagent was added into the assay plates using a Flying Reagent Dispenser. After a 30 min incubation period at room temperature, the luminescence intensity in the assay plates was measured using a ViewLux plate reader.
Potency means the concentration at half of the fitted maximal effect.

Sequence of Nuclear receptor subfamily 1 group I member 3 (Homo sapiens) (Q14994 whole entry, looked up): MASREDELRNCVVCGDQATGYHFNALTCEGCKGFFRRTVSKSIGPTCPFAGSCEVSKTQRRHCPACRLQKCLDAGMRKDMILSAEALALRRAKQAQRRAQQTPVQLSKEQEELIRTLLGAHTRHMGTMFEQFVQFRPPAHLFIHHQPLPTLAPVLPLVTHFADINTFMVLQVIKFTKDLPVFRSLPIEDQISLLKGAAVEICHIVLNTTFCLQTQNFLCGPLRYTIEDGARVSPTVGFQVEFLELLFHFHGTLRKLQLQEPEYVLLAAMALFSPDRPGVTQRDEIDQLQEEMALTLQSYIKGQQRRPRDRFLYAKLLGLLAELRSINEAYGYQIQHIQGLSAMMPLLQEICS

Row | SMILES | Potency | activation
1 | CCCCOCCOC(=O)c1ccccc1C(=O)OCCOCCCC | inactive | 
2 | CCCCN(CCO)CCCC | inactive | 
3 | CN1C(=O)c2ccc([N+](=O)[O-])cc2C1=O | inactive | 
4 | [Cl][In]([Cl])[Cl] | inactive | 
5 | CC(C)(c1ccccc1)c1ccc(Nc2ccc(C(C)(C)c3ccccc3)cc2)cc1 | inactive | 
6 | O=C(Nc1ccccc1SSc1ccccc1NC(=O)c1ccccc1)c1ccccc1 | inactive | 
7 | O=C(O[C@@H]1Cc2c(O)cc(O)cc2O[C@@H]1c1cc(O)c(O)c(O)c1)c1cc(O)c(O)c(O)c1 | inactive | 
8 | CCCN[C@H]1CCc2nc(N)sc2C1 | inactive | 
9 | Cc1cc(C(C)(C)C)c(O)c(C(C)(C)C)c1 | inactive | 
10 | CC(=O)O[C@]1(C(C)=O)CC[C@H]2[C@@H]3C[C@H](C)C4=CC(=O)CC[C@]4(C)[C@H]3CC[C@@]21C | inactive | 
11 | BrC1CCC(Br)C(Br)CCC(Br)C(Br)CCC1Br (stereo not given) | inactive | 
12 | CN(C)c1ccc(C(=C2C=CC(=[N+](C)C)C=C2)c2ccccc2)cc1 | inactive | 
13 | CC(C)(O)CCC(C)(C)O | inactive | 
14 | Nc1cc(Cl)c(-c2cc(Cl)c(N)cc2Cl)cc1Cl | inactive | 
15 | CC(C)CCCCCCc1ccc(O)cc1 | inactive and 17.2 µM (active) | 
16 | CCCCCCCCCCCCCC[P+](CCCC)(CCCC)CCCC | inactive | 
17 | CCC(C)(Oc1ccc(C2(c3ccc(OC(C)(CC)C(=O)O)cc3)CCCCC2)cc1)C(=O)O (stereo not given) | inactive | 
18 | CC(C)CCOCc1ccccc1 | inactive | 
19 | CC(=O)OCC1=C(C(=O)O)N2C(=O)[C@@H](NC(=O)Cc3cccs3)[C@H]2SC1 | inactive | 
20 | N[C@@H]1CONC1=O | inactive | 

Row | SMILES | Potency | activation
21 | CC(COc1ccccc1)N(CCCl)Cc1ccccc1 (stereo not given) | 27.6 µM (active) and 8.63 µM (active) and 10.6 µM (active) | 
22 | CCCCCC(=O)O[C@]1(C(C)=O)CC[C@H]2[C@@H]3CCC4=CC(=O)CC[C@]4(C)[C@H]3CC[C@@]21C | inactive | 
23 | CC[C@H]1CN2CCc3cc(OC)c(OC)cc3[C@@H]2C[C@@H]1C[C@H]1NCCc2cc(OC)c(OC)cc21 | inactive | 
24 | NC(Cc1ccc(Cl)cc1)C(=O)O (stereo not given) |  | 0.949% [at 0.349 µM] (inactive)
25 | Cc1c(O)cccc1C(=O)N[C@@H](CSc1ccccc1)[C@H](O)CN1C[C@H]2CCCC[C@H]2C[C@H]1C(=O)NC(C)(C)C | inactive | 
26 | COC(c1ccccc1)(c1ccccc1)[C@H](Oc1nc(C)cc(C)n1)C(=O)O | inactive | 
27 | CCCNC(C)C(=O)Nc1ccccc1C (stereo not given) | inactive | 
28 | CC(=O)N[C@@H](CS)C(=O)O | inactive | 
29 | O=C(O)CCc1ccccc1 | inactive | 
30 | Cc1ccc(S(=O)(=O)Oc2ccc(N=Nc3ccc(-c4ccc(N=Nc5c(O)ccc6cc(S(=O)(=O)O)cc(S(=O)(=O)O)c56)c(C)c4)cc3C)cc2)cc1 | inactive | 
31 | OCCOCCN1CCN(C(c2ccccc2)c2ccc(Cl)cc2)CC1 (stereo not given) | inactive | 
32 | CCc1ccc(C(c2ccc(CC)cc2)C(Cl)Cl)cc1 | 22 µM (active) | 
33 | CN(C)c1ccc2nc3ccc(=[N+](C)C)cc-3sc2c1 | 1.54 µM (active) and 750 nM (active) | 
34 | CC(C)(C)NCC(O)COc1ccccc1OCC1CCCO1 (stereo not given) | inactive | 
35 | CC(C)C(=O)c1c(C(C)C)nn2ccccc12 | 23.7 µM (active) | 
36 | O=C(Cl)c1cccc(C(=O)Cl)c1 | inactive | 
37 | CCCCCCCCCCCCCCCCCl |  | -1.81% [at 19 µM] (inactive)
38 | O=C(O)CP(=O)(O)O | inactive | 
39 | CCCCC/C=C/CC1CC(=O)OC1=O (stereo not given) | inactive | 
40 | O=c1n(CC2CO2)c(=O)n(CC2CO2)c(=O)n1CC1CO1 (stereo not given) | inactive | 
